Assay results from PubChem BioAssay AID1415 (NMMLSC, 2008).
About 710 (0.32%) of roughly 220,000 compounds were called active. Cut-off read from the data, not from the text of the source: active = binding response below about 49% or above about 150%; inactive = in between. What follows is part of a selection rich in actives, with near analogues and random picks from the rest.

target: Guanine nucleotide-binding protein G(o) subunit alpha (Homo sapiens) (UniProt P09471); experiment: RGS4-Galphao interaction inhibitors and enhancers – biochemical, multiplexed bead flow cytometry, primary screen (AID 1415); conditions: at 10 µM, actives lie on both sides;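 note: fluorescent Galphao activated with aluminum fluoride binding bead-coupled RGS4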
Sequence (P09471 whole entry, looked up): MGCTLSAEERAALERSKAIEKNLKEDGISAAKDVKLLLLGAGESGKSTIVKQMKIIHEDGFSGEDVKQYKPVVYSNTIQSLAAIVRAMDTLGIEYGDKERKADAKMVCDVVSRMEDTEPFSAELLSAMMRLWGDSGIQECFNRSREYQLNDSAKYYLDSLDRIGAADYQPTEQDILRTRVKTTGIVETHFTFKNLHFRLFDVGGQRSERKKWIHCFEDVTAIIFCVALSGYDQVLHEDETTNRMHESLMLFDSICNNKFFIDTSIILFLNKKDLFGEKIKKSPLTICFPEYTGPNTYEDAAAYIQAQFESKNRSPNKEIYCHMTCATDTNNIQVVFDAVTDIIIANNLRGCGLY

| SMILES | binding response (% of control) |
| --- | --- |
| COCCCNC(=S)N(Cc1ccccc1)Cc1ccc(F)cc1 | 106% (inactive) |
| CCC(=O)Nc1cccc(C2=NOC3(C2)C[C@@H](C(N)=O)N(C(=O)c2cc([N+](=O)[O-])cc([N+](=O)[O-])c2C)C3)c1 (some centres undefined) | 96% (inactive) |
| CCCCCCCCCOC1OC(CO)C(O)C(O)C1NC(C)=O (centres undefined) | 98.8% (inactive) |
| Cn1c(SCC(=O)N2CCCc3ccccc32)nc2ccccc2c1=O | 89.2% (inactive) |
| Cc1ccc(N(CC(O)CN2CCCC2)S(=O)(=O)c2ccccc2)cc1 (centres undefined) | 101% (inactive) |
| CC(=O)NS(=O)(=O)c1ccc(NC(=O)C2C3C=CC(C3)C2C(=O)O)cc1 (centres undefined) | 101% (inactive) |
| COc1ccc(C)cc1S(=O)(=O)N(CC(=O)Nc1cccc([N+](=O)[O-])c1)c1ccc(C)cc1 | 87.7% (inactive) |
| [O-][n+]1c2c(nn1-c1ccc(Cl)c(Cl)c1)-c1nonc1CC2 | 106% (inactive) |
| CC(=O)c1cc(-c2ccccc2)n(CC(=O)NC2CCCCC2)c1C | 94.2% (inactive) |
| Cc1ccc(N2C(=O)C3C(c4ccccc4)(C2=O)C3(c2ccccc2)c2ccccc2)cc1 (centres undefined) | 8.37% (active) |
| O=C(NC1CCc2ccccc21)C12CN(Cc3ccccc3)CC1C(c1cccc([N+](=O)[O-])c1)=NO2 (centres undefined) | 99.7% (inactive) |
| CN1CCN(C(CNS(=O)(=O)c2cccs2)c2cccnc2)CC1 (centres undefined) | 0.16% (active) |
| CC(Oc1ccccc1)C(=O)Nc1oc(-c2ccco2)c(-c2ccco2)c1C#N (centres undefined) | 96.1% (inactive) |
| CCC(=O)Nc1nc(OC)cc(OC)n1 | 102% (inactive) |
| CCC(=O)NC(Nc1cc(C)ccn1)(C(F)(F)F)C(F)(F)F | 104% (inactive) |
| Cc1cc(NC(=O)OC(C)C)ccc1-c1ccc(NC(=O)OC(C)C)cc1C | 96.1% (inactive) |
| COc1ccc(Cl)cc1C(=O)NNC(=O)c1nc2nc(C)cc(C)n2n1 | 103% (inactive) |
| COc1ccc(OC)c(-n2c(-c3ccn[nH]3)n[nH]c2=S)c1 | 96.7% (inactive) |
| COc1ccccc1C(=O)n1nc(-c2ccccc2)nc1N | 98.8% (inactive) |
| CCN(CC)CCn1cnc2c1c(=O)n(CCOC(=O)c1cc(OC)c(OC)c(OC)c1)c(=O)n2C | 155% [activator] (active) |
| Cc1ccc(C2NC(C(=O)O)CS2)cc1 (centres undefined) | 103% (inactive) |
| COCC(C)n1c(C)cc(C(=O)COc2ccc(C)nc2[N+](=O)[O-])c1C (centres undefined) | 99.8% (inactive) |
| CS(=O)(=O)c1sc(C(=O)NC(=S)Nc2ccc(OC(F)(F)F)cc2)c2c1C=CCC2 | 113% (inactive) |
| COCCNC(=S)N/N=C/c1c(C)[nH]c2ccccc12 | 159% [activator] (active) |

| SMILES | binding response (% of control) |
| --- | --- |
| COC(=O)c1c(C)oc(C)c1S(=O)(=O)NCc1ccc(Cl)cc1 | 98.2% (inactive) |
| CCOC(=O)C1C(c2ccc(Cl)cc2)NC(=S)NC1(O)C(F)(F)F (centres undefined) | 102% (inactive) |
| CCc1n[nH]c(=S)n1/N=C/c1c[nH]c2ccc(Br)cc12 | 103% (inactive) |
| CC(Nc1nc(N2CCN(CCO)CC2)nc2ccccc12)c1ccccc1 (centres undefined) | 100% (inactive) |
| O=C(Nc1ccc(F)cc1)C1CCN(C(=O)c2ccc([N+](=O)[O-])cc2)CC1 | 99.8% (inactive) |
| Cn1ccc(NC(=O)Nc2ccc(Cl)cc2)n1 | 101% (inactive) |
| O=C(NNC1=C(C(=O)C(F)(F)F)CCC1)c1ccncc1 | 86.6% (inactive) |
| Cc1onc(-c2ccccc2)c1C(=O)N=C(N)c1ccc(Cl)cc1 | 104% (inactive) |
| Cc1ccc(-c2c[n+](=O)c3c(n2[O-])CCC3)cc1 | 101% (inactive) |
| COc1ccc(C)cc1NC(=O)CSc1ccc(Cl)cc1 | 105% (inactive) |
| COCCCn1c(-c2cccs2)nc2nc3ccccc3nc21 | 103% (inactive) |
| Cn1c(CC2Sc3ccccc3NC2=O)nnc1SCC(=O)c1ccc(Cl)cc1 (centres undefined) | 88.2% (inactive) |
| COc1ccccc1NC(=O)C[n+]1ccccc1 | 96% (inactive) |
| CCCC(=O)n1nc(-c2ccccc2)nc1N | 25.8% (active) |
| O=C(NCc1ccc2c(c1)OCO2)C12CC3CC(CC(C3)C1)C2 | 98.9% (inactive) |
| CC(=O)Nc1ccc(/C=N/NC(=O)c2cccs2)cc1 | 99.4% (inactive) |
| COc1cc(C2/C(=C(\O)c3ccc4c(c3)CC(C)O4)C(=O)C(=O)N2Cc2ccco2)ccc1O (centres undefined) | 18.3% (active) |
| COc1cc(OC)cc(C(=O)NCCSCc2ccco2)c1 | 93.2% (inactive) |
| OCCC1CN(Cc2ccc(Oc3ncccn3)cc2)CCN1CCc1ccccc1 (centres undefined) | 98.9% (inactive) |
| Cc1ccc(NC(=O)CNCc2ccccn2)cc1S(=O)(=O)N(C)C | 97.3% (inactive) |
| CSc1ccc(/C=C/C(=O)NC23CC4CC(CC(C4)C2)C3)cc1 | 99.9% (inactive) |
| CC(=O)Nc1nc(N(C)C)nc(N(C)C)n1 | 14.5% (active) |
| CCOC(=O)C1Cn2c(nc3c(c2=O)C(C)(CC)Cc2ccccc2-3)S1 (centres undefined) | 93% (inactive) |
| C/C(=N\NC(=S)NC(C)C)c1ccc(C(C)(C)C)cc1 | 102% (inactive) |

| SMILES | binding response (% of control) |
| --- | --- |
| NC1=NC[C@@H](Cc2ccc(O)cc2)N1CC1CCCCC1 | 87.1% (inactive) |
| Cc1ccc(N2C(=O)C3CC3C2=O)cc1 (centres undefined) | 100% (inactive) |
| NC(=O)CSc1c[nH]c2ccccc12 | 30% (active) |
| O=C(CCCCCn1c(=O)[nH]c2ccccc2c1=O)NCCc1c[nH]c2ccccc12 | 100% (inactive) |
| Cc1ccc(C(=O)Cc2nnc(C)s2)cc1 | 100% (inactive) |
| COc1ccc(Cl)cc1C(=O)NNC(=S)NC(=O)/C=C/c1ccco1 | 104% (inactive) |
| Nc1ccccc1Sc1cc(Cl)nnc1Cl | 97.6% (inactive) |
| O=S(=O)(NC(=S)Nc1ccccc1)c1ccc(F)cc1 | 103% (inactive) |
| Cc1cccc(CSc2nc3c(c(=O)n2C)SCC3)c1 | 98.4% (inactive) |
| Cn1cc(C(=O)NCc2ccccc2F)cn1 | 101% (inactive) |
| CCOc1ccc(-c2ccc(SCC(=O)N3CCOCC3)nn2)cc1 | 104% (inactive) |
| O=C(NC1CCCCC1)c1ccc(CNc2c(N3CCOCC3)c(=O)c2=O)cc1 | 102% (inactive) |
| CCOC(=O)c1ccc(NC(=O)c2nc[nH]c2C(=O)NCc2ccccc2)cc1 | 103% (inactive) |
| COCCNC(=S)Nc1cc(S(=O)(=O)N2CCOCC2)ccc1N1CCCCC1 | 97.4% (inactive) |
| CC(C(=O)O)n1cnc2sc3c(c2c1=O)CCCC3 (centres undefined) | 94.7% (inactive) |
| CC(=O)NC1C(OCc2ccccc2)OC(COC(C)=O)C(OC(C)=O)C1OC(C)=O (centres undefined) | 101% (inactive) |
| C#CCOCCOCCOCCNc1nc(N2CCN(C(=O)[C@H](C(C)C)n3cc(CCO)nn3)CC2)nc(N2CCN(C(=O)[C@H]([C@@H](C)CC)n3cc(CCCN=C(N)N)nn3)CC2)n1 | 101% (inactive) |
| Cn1c(=O)c2c(n(Cc3ccccc3)c1=O)NC(=O)C2CC(=O)N1CCc2ccccc2C1 (centres undefined) | 21.4% (active) |
| COc1ccc(CNC(=O)C2CCC(CNc3c(N4CCOCC4)c(=O)c3=O)CC2)cc1 (centres undefined) | 106% (inactive) |
| COC(=O)c1ccccc1OCC(=O)N1CCN(c2ccc(Cl)cc2)CC1 | 349% [activator] (active) |
| Cc1ccc(S(=O)(=O)CC(=O)Nc2c(C)n(C)n(-c3ccccc3)c2=O)cc1 | 97.9% (inactive) |
| Cc1cc(NC(=O)COc2ccc(Cl)cc2Cl)n(CCC#N)n1 | 94.6% (inactive) |
| COc1ccccc1-n1c(-c2cc(-c3ccco3)[nH]n2)n[nH]c1=S | 7.03% (active) |
| O=C(COc1ccc(Cl)cc1)N1CCN(c2cccc(C(F)(F)F)c2)CC1 | 101% (inactive) |

| SMILES | binding response (% of control) |
| --- | --- |
| O=C(COc1ccc(/C=N/NC(=O)c2ccc(O)cc2)cc1)Nc1ccc([N+](=O)[O-])cc1 | 103% (inactive) |
| COc1cc(NS(=O)(=O)c2ccc(NC(=O)c3ccc(S(=O)(=O)N4CCCCC4)cc3)cc2)ncn1 | 107% (inactive) |
| COC(=O)CNc1nc(Cl)nc(N2CCC(C)CC2)n1 | 101% (inactive) |
| CCOC(=O)C1=C(C)NC(=O)N(C(C)=O)C1c1ccc(Cl)cc1 (centres undefined) | 115% (inactive) |
| Cc1[nH]c2ccccc2c1/C=N\NC(=O)Cn1nnc(-c2ccccc2)n1 | 102% (inactive) |
| Nc1ccc(C(=O)OCC(=O)NC2CCCc3ccccc32)cc1[N+](=O)[O-] (centres undefined) | 98.3% (inactive) |
| COc1ccc(C2=NOC(COC(=O)c3ccc4ccccc4n3)C2)cc1 (centres undefined) | 99.3% (inactive) |
| CCCn1cc(SCC(N)=O)c2ccccc21 | 82.2% (inactive) |
| COC(=O)[C@H]1Cc2cnoc2C[C@]1(C)C(=O)O | 101% (inactive) |
| CCCCOC(=O)Cn1c(=O)n(CC(=O)OCCCC)c2cc(C)ccc21 | 103% (inactive) |
| C=CCn1c(Cn2nnc3ccccc32)nnc1SCC(=O)N/N=C/c1cc(Br)cc(OC)c1O | -38.5% (active) |
| Cc1ccc(S(=O)(=O)N(C)CC(=O)N2CCc3ccccc32)cc1 | 104% (inactive) |
| Cc1ccc(S(=O)(=O)NCC(=O)OCC(=O)N2CCc3ccccc32)cc1 | 204% [activator] (active) |
| O=C(CC1SCCNC1=O)Nc1ccc(Cl)cc1 (centres undefined) | 102% (inactive) |
| CCC(C)NC(=O)CN(C1CCCCC1)S(C)(=O)=O (centres undefined) | 99.8% (inactive) |
| Cc1c(C(=O)Nc2ccccc2Cl)oc2ccc(S(=O)(=O)N3CCC4(CC3)OCCO4)cc12 | 106% (inactive) |
| COc1ccccc1NC(=O)CCCc1c[nH]c2ccccc12 | 440% [activator] (active) |
| COc1ccc(NC(=O)Cn2c(=O)n(Cc3ccco3)c(=O)c3ccccc32)cc1 | 101% (inactive) |
| CC(=O)c1ccc(NC(=S)N(Cc2ccccc2)C(C)C2CC2)cc1 (centres undefined) | 106% (inactive) |
| C#CCOCCOCCOCCNc1nc(N2CCN(C(=O)[C@H](CCC(=O)O)n3cc(C(N)CO)nn3)CC2)nc(N2CCN(C(=O)[C@H](CCCCN)n3cc(C(N)[C@H](C)CC)nn3)CC2)n1 (some centres undefined) | 102% (inactive) |
| C=CCc1cccc2cc(C(=O)NC3CCCC3)c(=O)oc12 | 97.8% (inactive) |
| C=CCc1cccc2cc(C(=O)Nc3ccc(NC(C)=O)cc3)c(=O)oc12 | 102% (inactive) |
